Reference: PubChem BioAssay AID1159580 (chemical genetic matrix, 2015)
Hit rate of the full screen: of about 5,500 compounds, about 2,000 (36%) were called active. Roughly 18% stayed inconclusive and do not appear here. No stated cut-off is given here; in the data, active means normalized growth mostly below about 0.91 (no sharp cut-off); inconclusive means no clear call, values can overlap the other calls; inactive means mostly above about 0.92. Some of the results follow.

Test: chemical genetic growth profiling, strain panel (AID 1159580);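 further: tested at 20 µM; growth read once vehicle control cultures reached saturation at 30 °C; 1 = growth at the plate median or of vehicle wells; lower values mean less growth of the strain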
Conditions: growth OD

Measured: normalized growth

Cc1cc(C(F)(F)F)c(C#N)c(=O)[nH]1
inactive: S. cerevisiae deletion strains, locus YAL013W, strain DEP1, hits give low values 1.02 | S. cerevisiae deletion strains, locus YBR229C, strain ROT2, hits give low values 1 | S. cerevisiae deletion strains, locus YCL061C, strain MRC1, hits give low values 1 | S. cerevisiae deletion strains, locus YDL101C, strain DUN1, hits give low values 0.995 | S. cerevisiae deletion strains, locus YDL134C, strain PPH21, hits give low values 1.01 | S. cerevisiae deletion strains, locus YDR150W, strain NUM1, hits give low values 0.982 | S. cerevisiae deletion strains, locus YEL061C, strain CIN8, hits give low values 1 | S. cerevisiae deletion strains, locus YGR078C, strain PAC10, hits give low values 1 | S. cerevisiae deletion strains, locus YHR030C, strain SLT2, hits give low values 1.01 | S. cerevisiae deletion strains, locus YHR087W, strain rtc3, hits give low values 1 | S. cerevisiae deletion strains, locus YJL187C, strain SWE1, hits give low values 1 | S. cerevisiae deletion strains, locus YJR043C, strain POL32, hits give low values 0.997 | S. cerevisiae deletion strains, locus YJR075W, strain HOC1, hits give low values 1.03 | S. cerevisiae deletion strains, locus YKL190W, strain CNB1, hits give low values 1.01 | S. cerevisiae deletion strains, locus YLR039C, strain RIC1, hits give low values 1.04 | S. cerevisiae deletion strains, locus YLR058C, strain SHM2 (second series), hits give low values 1 | S. cerevisiae deletion strains, locus YLR085C, strain ARP6, hits give low values 1.03 | S. cerevisiae deletion strains, locus YLR262C, strain YPT6, hits give low values 1.03 | S. cerevisiae deletion strains, locus YML094W, strain GIM5, hits give low values 0.997 | S. cerevisiae deletion strains, locus YMR219W, strain ESC1, hits give low values 1.01 | S. cerevisiae deletion strains, locus YMR263W, strain SAP30, hits give low values 0.963 | S. cerevisiae deletion strains, locus YNL128W, strain TEP1, hits give low values 1.02 | S. cerevisiae deletion strains, locus YNL153C, strain GIM3, hits give low values 1 | S. cerevisiae deletion strains, locus YNL298W, strain CLA4 (second series), hits give low values 1.02 | S. cerevisiae deletion strains, locus YNL322C, strain KRE1, hits give low values 1 | S. cerevisiae deletion strains, locus YNR030W, strain Alg12, hits give low values 1.02 | S. cerevisiae deletion strains, locus YOL006C, strain TOP1, hits give low values 1.06 | S. cerevisiae deletion strains, locus YPL055C, strain LGE1, hits give low values 1.02 | S. cerevisiae deletion strains, locus YPL241C, strain CIN2, hits give low values 0.941 | S. cerevisiae deletion strains, locus YPR135W, strain CTF4, hits give low values 1.06 | S. cerevisiae strains, strain wild type, hits give low values 1.02
